Compounds with a hit are over-represented: about 2.5% of the library has one in this group of screens.
HTT prom inh = inhibits huntingtin promoter activity; Potency, µM (top dose mostly 57.5 µM), inactives show at the top dose activity change, negative = inhibition, actives largely listed as inhibitors; hit rate 0.93% among 48,000; HEK293 HTT promoter firefly luciferase reporter, 24 h; note: potency is the fitted concentration of half-maximal effect; nearly all actives have a fitted effect of over 50% in size
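Firefly luciferase signal from promoter-reporter HEK293 cells was scaled between vehicle (0%) and zero RLU (-100%). Compounds were tested at final concentrations of up to 57.5 uM over 24 h at 37 degrees C. PTC124 at 50 uM final served as control inhibitor.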
HTT-AS act = HTT-AS promoter activation. HEK293 HTT-AS promoter firefly luciferase reporter, 24 h; response scale: percent change from vehicle, -100% = no light. Potency, µM (highest dose often 57.5 µM), inactives show at the top dose activity change, positive = activation, usual class: activators. hit rate 0.24% among 48,000. AID 1508624; note: potency is the fitted concentration of half-maximal effect; nearly all actives have a fitted effect of over 55% in size
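Luminescence was read after Dual-Glo reagent and a 10 min room-temperature incubation. Values were normalized to vehicle (0% activity) and zero RLU (-100% activity). Reporter HEK293 cells had been exposed to compounds (up to 57.5 uM final) for 24 h.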
FH mod = Identification of activators of human fumarate hydratase by quantitative high-throughput screening. Fumarate hydratase, mitochondrial (Homo sapiens), P07954. FH coupled MDH/diaphorase resazurin fluorescence, 15 min. Potency, µM (highest dose often 79.9 µM), inactives show top-dose activity change, negative = inhibition, actives largely listed as inhibitors. hit rate 0.22% among 54,000. AID 1347055, 2019; note: potency is the fitted concentration of half-maximal effect; % is set by controls: 0 for no effect and ±100 for the full control effect; the screen sought activators but most active calls are inhibition curves; nearly all actives have a fitted effect of over 45% in size
NTMT1 inhibitor = NTMT1 methyltransferase inhibition; NTMT1 MTase-Glo SAH luminescence, purified enzyme; Potency, µM (titrated, usually from 114 µM), for the others: top-dose activity change, negative = inhibition, most hits filed as inhibitors; Q9BV86; hit rate 2.5% among 59,000;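 note: potency is the fitted concentration of half-maximal effect; plate controls were DMSO vehicle for no effect and no enzyme for full effect; nearly all actives have a fitted effect of over 65% in size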
DYRK1A inh-1 = human DYRK1A kinase inhibition by ATP depletion readout; shares compounds with NTMT1 inhibitor; recombinant DYRK1A, Kinase-Glo ATP depletion luminescence; Potency, µM (doses to about 76.9 µM), inactives show at the highest dose activity change, negative = inhibition, actives largely listed as inhibitors; hit rate 80% among 100
CLK4 inh-1 = CLK4 kinase inhibition, SAR round 2; shares compounds with NTMT1 inhibitor; recombinant Clk4, Kinase-Glo ATP luminescence, 4.5 h; Potency, µM (series often up to 76.9 µM), without a hit: at the top dose activity, negative = inhibition, most hits filed as inhibitors; hit rate 90% among 90
CLK4 inh-2 = inhibitors of human CLK4 kinase, SAR round 2. shares compounds with NTMT1 inhibitor. Reaction Biology kinase assay, 10 uM ATP. Potency, µM, actives largely listed as inhibitors. hit rate 100% among 65. AID 504421; calls by dose curve
DYRK1A inh-2 = DYRK1A kinase inhibition; Reaction Biology kinase assay, 10 uM ATP; Potency, µM, usual class: inhibitors; shares compounds with NTMT1 inhibitor; hit rate 90% among 65;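 active = compounds that showed inhibition of Dyrk1a and received a fitted potency; inactive = compounds that showed no inhibition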
CLK2 RBC = CLK2 kinase inhibition; shares compounds with NTMT1 inhibitor; Reaction Biology kinase assay, 10 uM ATP; Potency, µM, actives largely listed as inhibitors; hit rate 90% among 65; AID 504427;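 active = compound that inhibits Clk2 kinase in the dose series, with an IC50 potency reported; inactive = no inhibition seen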
Target sequence (P49760 whole entry, looked up): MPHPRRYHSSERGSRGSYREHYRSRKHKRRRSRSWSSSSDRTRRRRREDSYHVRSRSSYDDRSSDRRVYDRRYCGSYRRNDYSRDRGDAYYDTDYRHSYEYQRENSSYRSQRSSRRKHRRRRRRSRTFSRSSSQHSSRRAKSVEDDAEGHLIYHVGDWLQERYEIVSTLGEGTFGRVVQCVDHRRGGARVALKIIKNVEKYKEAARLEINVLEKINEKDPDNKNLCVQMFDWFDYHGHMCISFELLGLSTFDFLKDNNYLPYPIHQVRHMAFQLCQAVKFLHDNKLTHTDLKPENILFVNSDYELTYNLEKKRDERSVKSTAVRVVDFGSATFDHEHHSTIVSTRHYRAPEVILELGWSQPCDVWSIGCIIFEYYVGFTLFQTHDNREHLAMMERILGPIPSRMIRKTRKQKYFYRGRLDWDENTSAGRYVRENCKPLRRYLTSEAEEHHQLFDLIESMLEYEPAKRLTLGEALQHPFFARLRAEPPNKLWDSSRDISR
CLK3 RBC = CLK3 kinase inhibition. shares compounds with NTMT1 inhibitor. hit rate 40% among 65. AID 504428. recombinant CLK3 kinase assay, 10 uM ATP. Potency, µM, most hits filed as inhibitors;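 active = compounds that inhibited Clk3 enough in the ten-dose series to give a half-maximal potency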
DYRK1B inh = blocks human DYRK1B kinase activity; shares compounds with NTMT1 inhibitor; Recombinant Dyrk1b kinase assay, 10 uM ATP; Potency, µM, most hits filed as inhibitors; hit rate 80% among 65;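 active = compounds whose dose response shows an inhibitor phenotype against the kinase Dyrk1b; inactive = compounds showing no inhibitor phenotype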
CLK1 RBC = inhibitors of human CLK1 kinase | shares compounds with NTMT1 inhibitor | recombinant Clk1 kinase assay, 10 uM ATP | Potency, µM, usual class: inhibitors | hit rate 90% among 65 | AID 504430;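 active = compounds that block the splicing kinase Clk1 enough to give a fitted half-inhibition concentration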
NNMT inh = human NNMT inhibition, NTMT1 counter-screen | shares compounds with NTMT1 inhibitor | Potency, µM (series often up to 57.1 µM), inactives show top-dose activity, negative = inhibition, usual class: inhibitors | AID 1645878 | hit rate 10% among 120 | NNMT MTase-Glo luminescence, SAH detection
* = called active by the depositor; i = inactive; ? = inconclusive; . = no result shown; [ ] = remark or other dose. Unless noted, calls come from the whole dose curve; as a rule, active = well fitted curve in the direction sought with a large enough effect; inconclusive = small, poorly fitted or top-dose-only effect, or another doubt; inactive = no such curve, though single readings can be large; an effect the other way counts as inactive or inconclusive.

SMILES | HTT prom inh | HTT-AS act | FH mod | NTMT1 inhibitor | others
CCN1CCN(Cc2ccc(Nc3ncc(F)c(-c4cc(F)c5nc(C)n(C(C)C)c5c4)n3)nc2)CC1 | . | . | -2% | 10µM* | NNMT inh=?
CCOC(=O)c1ccc(-c2ccc3ncnc(NCc4ccc(C)o4)c3c2)o1 | . | . | . | ? | DYRK1A inh-1=5.8µM*
CCNC(=O)c1ccc(-c2ccc3ncnc(NCc4ccc(C)o4)c3c2)o1 | . | . | . | ? | CLK4 inh-1=0.52µM*;CLK4 inh-2=1.4*;DYRK1A inh-2=6.3µM*;CLK2 RBC=4.2µM*;CLK3 RBC=i;DYRK1B inh=6.7µM*;CLK1 RBC=5.4µM*
CC(=O)Nc1ccc(CNc2ncnc3ccc(-c4c(C)noc4C)cc23)cc1 | . | . | . | 0%[57.5 µM]
CCn1c(=O)c(-c2ccn[nH]2)cc2c(C)nc(N)nc21 | . | . | -5% | -5%[57.5 µM] | NNMT inh=-14%
Fc1cccc(CNc2ncnc3ccc(-c4cccc(Cl)c4)cc23)c1 | . | . | . | -3%
Cn1ccc2cc(-c3ccc4ncnc(NCc5ccc6c(c5)OCO6)c4c3)ccc21 | . | . | . | 10%
CCn1cnc(CCN(C)c2ncnc3ccc(-c4ccc5c(c4)OCO5)cc23)c1 | . | . | . | . | DYRK1A inh-1=8.2µM*
Cc1cccc(CNc2ncnc3ccc(-c4cccc(C)c4)cc23)c1 | . | . | . | -1%
Cc1ccc(S(=O)(=O)Nc2cnccc2C(=O)Nc2nc(C(=O)O)cs2)cc1 | . | . | . | 24%
C[C@]12CC[C@@H]3c4ccc(O)cc4CC[C@H]3[C@@H]1C[C@@H](O)[C@@H]2O | 2% | -2% | -11%[53.3 µM] | ?
Cc1nc(CN(C)c2ncnc3cc(-c4ccc5c(c4)OCO5)ccc23)cs1 | . | . | . | ? | DYRK1A inh-1=9.2µM*;CLK4 inh-2=15*;DYRK1A inh-2=i;CLK2 RBC=i;CLK3 RBC=i;DYRK1B inh=i;CLK1 RBC=i
Cc1cc(N[S+](=O)([O-])c2ccc(NC(=O)Cn3c(=O)oc4ccc(Cl)cc43)cc2)no1 | . | . | . | 17%
Cc1nc(C(C)N(C)c2ncnc3ccc(-c4ccc5c(c4)OCO5)cc23)cs1 (stereo unspecified) | . | . | . | -9%[57.5 µM] | CLK4 inh-1=29µM*
COc1cc(C(=O)N2CCC(N3CCN(C)CC3)CC2)ccc1Nc1ncc2c(n1)N(C)c1ccccc1C(=O)N2C | 13% | -7% | 11% | -14%
C[C@]12CC[C@@H]3c4ccc(O)c(O)c4CC[C@H]3[C@@H]1CCC2=O | . | . | ? | 28µM* | NNMT inh=35µM*
CC(=O)c1ccc(-c2ccc3ncnc(NCc4ccc(C)o4)c3c2)o1 | . | . | . | ? | CLK4 inh-1=0.29µM*;CLK4 inh-2=0.56*;DYRK1A inh-2=5.8µM*;CLK2 RBC=6.9µM*;CLK3 RBC=i;DYRK1B inh=10µM*;CLK1 RBC=7µM*
CS(=O)(=O)CCNCc1ccc(-c2ccc3ncnc(Nc4ccc(OCc5cccc(F)c5)c(Cl)c4)c3c2)o1 | ? | -22% | -23% | 9% | CLK4 inh-1=-10%
CN(C)c1ccc(-c2ccc(=O)n(CC(=O)NCCc3ccccc3)n2)cc1 | . | . | . | 15%
O=S(=O)(Nc1nccs1)c1ccc(NCc2cccc(O)c2)cc1 | . | . | . | -12%
COc1cc(N2CCN(C(C)=O)CC2)ccc1Nc1ncc(Cl)c(Nc2ccc(N3CCN(C(C)=O)CC3)cc2OC)n1 | . | . | -11% | 20µM* | NNMT inh=?
COc1cc(N2CCC(N3CCN(C)CC3)CC2)ccc1Nc1ncc(Cl)c(-c2c[nH]c3ccccc23)n1 | . | . | ? | 20µM* | NNMT inh=?
CCN1CCN(C(c2ccc(Cl)cc2)c2ccc(Cl)cc2)CC1 | . | . | . | 6%
COc1cc2c(NC3CCN(C(C)C)CC3)nc(C3CCCCC3)nc2cc1OCCCN1CCCC1 | -23% | 4% | -16% | ? | NNMT inh=?
Cc1nc(CCN(C)c2ncnc3ccc(-c4ccc5c(c4)OCO5)cc23)cs1 | . | . | . | ? | CLK4 inh-1=0.082µM*
CCOC(=O)c1ccc(-c2ccc3ncnc(NCc4cccs4)c3c2)o1 | . | . | . | . | DYRK1A inh-1=1.5µM*;CLK4 inh-2=0.088*;DYRK1A inh-2=1.4µM*;CLK2 RBC=8.5µM*;CLK3 RBC=i;DYRK1B inh=4.3µM*;CLK1 RBC=0.8µM*
CC(O)(CC(=O)O)CC(=O)OCc1ccc(O[C@@H]2O[C@H](CO)[C@@H](O)[C@H](O)[C@H]2O)cc1 (stereo partly specified) | . | . | -1%[53.3 µM] | ?
